{"source": "PubChem BioAssay (Tox21)", "note": "Records with an inconclusive call do not appear. Unmarked numbers belong to inactive results. Activity calls are given as the source filed them. Calls come from the whole dose curve; as a rule, active = well fitted activation curve with a large enough effect in the signal ratio in the repeat runs (not every such curve was filed as active); inconclusive = weak or mixed curves; inactive = flat fitted curve, though single readings scatter; the % refers to the signal ratio. % is set by controls: 0 for no effect and ±100 for the full control effect.", "data": [{"test": "qHTS assay to identify small molecule agonists of the hypoxia (HIF-1) signaling pathway (AID 1224846)", "conditions": "HRE-bla ME-180 cells, beta-lactamase ratio, 17 h; series mostly up to 76.8 µM; activation: at the top concentration", "from_the_text": "U.S. Tox21 Program National Center for Advancing Translational Sciences [NCATS] NIH Chemical Genomics Center [NCGC] U.S. Environmental Protection Agency [EPA] National Institutes of Environmental Health Sciences [NIEHS] National Toxicology Program [NTP] U.S. Food and Drug Administration [FDA] Tox21 Assay Overview: Hypoxia-inducible factor-1 (HIF-1) is the major hypoxia-regulated transcription factor that controls cellular responses to low oxygen concentration. HIF-1 is composed of two subunits: hypoxia responsive HIF-1-alpha and constitutively expressed HIF-1-beta, which is also known as aryl hydrocarbon receptor nuclear translocator. During hypoxic conditions, HIF-1-alpha heterodimerizes with HIF-1-beta and translocates into the nucleus where the HIF-1 complex binds to the hypoxia-response element (HRE) and activates expression of target genes such as VEGF (vascular endothelial growth factor). The HIF-1 pathway is essential to normal growth and development, and is involved in the pathophysiology of cancer, inflammation, and ischemia. Using a beta-lactamase reporter-gene under control of the hypoxia response element, a cell-based assay [CellSensor(TM) HRE-bla ME-180 from Life Technologies, Carlsbad, CA] was used to measure hypoxia-induced signaling. Tox21 10K library compounds were measured for their ability to induce the reporter gene activity.\nTox21 Assay Protocol Summary: HRE-bla ME-180 cells were dispensed at 2,000 cells per well in 6 uL of assay medium containing 0.5% dialyzed FBS into black wall/clear-bottom 1536-well plates using a Multidrop Combi (Thermo Scientific, Waltham, MA) dispenser. After the assay plates were incubated at 37C and 5% CO2 for 5 hrs, 23 nL of compounds dissolved in DMSO, positive controls or DMSO only was transferred to each well of the assay plate using a Pintool station (Kalypsys, San Diego, CA). The assay plates were incubated at 37C and 5% CO2 for 17 hrs. One uL of LiveBLAzerTM B/G FRET substrate (CCF4-AM) (Life Technologies) was added to each well using a Flying Reagent Dispenser (Aurora Discovery, San Diego, CA).", "values": [{"molecule": "O=[N+]([O-])c1cc(Cl)c(Cl)cc1Cl", "activation": "0.212%"}, {"molecule": "Nc1c(Br)cc(Br)c2c1C(=O)c1ccccc1C2=O", "activation": "0.237% [at 15.8 µM]"}, {"molecule": "O=C(N[C@H]1CN2CCC1CC2)c1ccc2c(c1)OCCO2", "activation": "-0.474%"}, {"molecule": "Cc1ccc2c(C)cccc2c1", "activation": "0.0605%"}, {"molecule": "NNCCO", "activation": "-1.27%"}, {"molecule": "COC1CC(=C(c2cccs2)c2cccs2)C[N+](C)(C)C1", "note": "(stereo not given)", "activation": "3.98% [at 35.5 µM]"}, {"molecule": "FC(F)OC(F)(F)C(F)Cl", "note": "(stereo not given)", "activation": "-0.919%"}, {"molecule": "CCNC(=O)NC(=O)/C(C#N)=N/OC", "activation": "0.0253%"}, {"molecule": "Cc1cnc(C2=NC(C)(C(C)C)C(=O)N2)c(C(=O)O)c1", "note": "(stereo not given)", "activation": "-1.54%"}, {"molecule": "C[C@@H]1C[C@@H]([C@H](O)CC2CC(=O)NC(=O)C2)C(=O)[C@@H](C)C1", "outcome": "inactive"}, {"molecule": "CCc1ccccc1N", "activation": "-1.25%"}, {"molecule": "CC(C)CCON=O", "activation": "0.571%"}, {"molecule": "CCOc1cccc(C2(N3CCN(c4ccccc4)CC3)CCC(C)CC2)c1", "note": "(stereo not given)", "activation": "0.0662%"}, {"molecule": "COc1cc(CC#N)cc(OC)c1OC", "activation": "-1.46% [at 35.5 µM]"}, {"molecule": "C=C(Cl)Cl", "activation": "-0.279%"}, {"molecule": "C1CS1", "activation": "-0.636%"}, {"molecule": "Cc1nnc(-c2ccccc2)c(=O)n1N", "activation": "0.0458%"}, {"molecule": "CC(Cl)C(=O)O", "note": "(stereo not given)", "activation": "0.641%"}, {"molecule": "COC1=CC(=O)O[C@@H](/C=C/c2ccc3c(c2)OCO3)C1", "activation": "0.45%"}, {"molecule": "COCc1cnc(C2=NC(C)(C(C)C)C(=O)N2)c(C(=O)O)c1", "note": "(stereo not given)", "activation": "-0.817%"}, {"molecule": "O=S(=O)(Cl)Cl", "activation": "-1.07%"}, {"molecule": "C=CC(=O)NC(C)(C)CC(C)=O", "activation": "-0.279%"}, {"molecule": "O=C(O)c1cc(I)cc(I)c1I", "activation": "-1.4%"}, {"molecule": "CC(C)(C#N)C(C)(C)C#N", "activation": "0.141%"}, {"molecule": "ClCc1ccccc1Cl", "activation": "-0.911%"}, {"molecule": "Clc1ccccc1", "activation": "-0.67%"}, {"molecule": "CN[C@@H](C)[C@H](O)c1ccccc1", "activation": "0.245% [at 35.5 µM]"}, {"molecule": "C#CC(O)(C=CCl)CC", "note": "(stereo not given)", "activation": "-0.717% [at 35.5 µM]"}, {"molecule": "CN(C1CCCCC1)C1CCCCC1", "activation": "-1.16%"}, {"molecule": "CC(O)CN1CCN(CC(=O)[O-])CCN(CC(=O)[O-])CCN(CC(=O)[O-])CC1.[Gd+3]", "note": "(stereo not given)", "activation": "-0.853% [at 35.5 µM]"}, {"molecule": "Nc1ccccc1C(=O)OCCc1ccccc1", "activation": "2.19%"}, {"molecule": "OC[P+](CO)(CO)CO", "outcome": "inactive"}, {"molecule": "OCCSSCCO", "activation": "-0.419%"}, {"molecule": "CC(C)(C)NCC(O)c1cc(Cl)c(N)c(C(F)(F)F)c1", "note": "(stereo not given)", "activation": "0.0224% [at 35.5 µM]"}, {"molecule": "CC(CC(C(N)=O)(c1ccccc1)c1ccccc1)N(C)C", "note": "(stereo not given)", "activation": "-0.637% [at 35.5 µM]"}, {"molecule": "Cc1ccc(N)c(C)c1", "outcome": "inactive"}, {"molecule": "C[Si](Cn1cncn1)(c1ccc(F)cc1)c1ccc(F)cc1", "outcome": "inactive"}, {"molecule": "CC(C)(C)NCC(O)c1ccccc1Cl", "note": "(stereo not given)", "activation": "-0.314% [at 35.5 µM]"}, {"molecule": "CCCCCCCCP(=O)(O)O", "activation": "-1.56%"}, {"molecule": "Cc1ccccc1", "activation": "-0.479%"}]}]}
